This excerpt belongs to a sample that is enriched for hits.
Methyltransferases: Primary Screen for Target Class Profiling of Small Molecule Inhibitors of Methyltransferases | purified enzyme, MTase-Glo SAH luminescence; active compounds read low | calls only at 40 µM | 25,000 tested, 3.9% active; call rule not given here
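Each enzyme was reacted with SAM and its substrate, with compounds tested once at 40 uM; SAH formed was read by MTase-Glo luminescence.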
Numbers without * were called inactive; i = inactive; + = active, no number; ! = not confirmed by another sample. % is scaled to controls: 0 for no effect and ±100 for the full control effect.

SMILES	Methyltransferases
NC(=Nc1ccc(CCNCc2cccc(Cl)c2)cc1)c1cccs1	+
Cc1cccc(CCNC(=O)CCc2nnc3n(Cc4ccccc4)c(=O)c4ccccc4n23)c1	i
COc1ccc(-c2nnc3n(Cc4ccc(C)cc4)c(=O)c4ccccc4n23)c(O)c1	i
Cc1ccccc1Cn1nc2n(Cc3ccccc3)c(=O)c3ccc(C(=O)NC4CCCC4)cc3n2c1=O	i
C[C@@H]1O[C@@H](O[C@H]2[C@H](O)[C@@H](O)[C@H](OC[C@H]3O[C@@H](OC(=O)[C@]45CCC(C)(C)C[C@H]4C4=CCC6[C@@]7(C)C[C@H](O)[C@H](O[C@@H]8O[C@H](CO)[C@@H](O)[C@H](O)[C@H]8O)[C@@](C)(C(=O)O)C7CC[C@@]6(C)[C@]4(C)CC5)[C@H](O[C@@H]4O[C@H](CO)[C@@H](O)[C@H](O)[C@H]4O)[C@@H](O)[C@@H]3O)O[C@@H]2CO)[C@H](O)[C@H](O)[C@H]1O (stereo partly drawn)	i
COC(=O)C1=CO[C@@H](O[C@@H]2O[C@H](CO)[C@@H](O)[C@H](O)[C@H]2O)[C@@H]2C(COC(C)=O)=C[C@H](O)[C@H]12	i
O=C(Nc1nc2ccccc2n1CCc1ccccc1)c1ccccc1	i
COc1ccc(CNC(=O)CCc2nnc3n(Cc4ccc(Cl)cc4)c(=O)c4ccccc4n23)cc1	i
CN(C)CCOC(C)(c1ccccc1)c1ccc(Cl)cc1 (stereo not drawn)	+
O=C(CCc1nnc2n(Cc3ccccc3)c(=O)c3ccccc3n12)NCc1ccc(F)cc1	i
Cc1c(-c2ccc3c(c2)OCO3)oc2ccc(C(O)C(C)O)cc12 (stereo not drawn)	i
CC(CCc1ccc(O)cc1)NCCc1ccc(O)c(O)c1 (stereo not drawn)	i
CCCN1C(=O)c2cc3occc3n2CC1(C)C(=O)NC1CCCCCC1 (stereo not drawn)	i
O=C(Cc1cccc(C(F)(F)F)c1)N[C@H]1CCOC[C@H]1C1CCOCC1	i
CC(C)C1=NOC2(CCN(C(=O)C3CCCC3)CC2)C1	i
Cc1ccc(CNC(=O)Cn2nc3n(C)c(=O)c4ccc(C(=O)NCC(C)C)cc4n3c2=O)cc1	i
C[C@@H](Oc1cc(-c2cnn(C3CCNCC3)c2)cnc1N)c1c(Cl)ccc(F)c1Cl	+!
Nc1cc(C(=O)N2CCc3onc(-c4ccc(-c5ccccc5)cc4)c3C2)[nH]n1	i
C=CC(=O)Nc1cccc(Nc2nc(Nc3ccc(OCCOC)cc3)ncc2F)c1	+
c1cc(OCCN2CCCCC2)cc(-c2n[nH]c3ccc(-c4ncn[nH]4)cc23)c1	+
O=C(CCc1nnc2n(Cc3ccccc3)c(=O)c3ccccc3n12)NCCc1ccc(Cl)cc1	i
Cc1cccc(N2C(=O)c3ccccc3CC2(C)C(=O)NCc2ccccc2)c1 (stereo not drawn)	i
CC(C)Oc1ccc(CN2C(=O)c3nc4ccccc4n3CC2(C)C(=O)NC2CCCC2)cc1 (stereo not drawn)	i
O=C(CCc1nnc2n(Cc3ccccc3Cl)c(=O)c3ccccc3n12)N1CC=C(c2ccccc2)CC1	i
N#Cc1cccc(S(=O)(=O)N[C@@H]2CCOC[C@H]2OCc2cscn2)c1	i
SMILES	Methyltransferases
COC(O)(CC(C)C)C1Oc2cc(C)[nH]c(=O)c2O1 (stereo not drawn)	i
COc1ccc(CC(=O)N2CCCC2C(=O)N2CCC(c3nc4ccncc4[nH]3)C2)cc1 (stereo not drawn)	i
CCCN1C(=O)c2c(C(=O)NCc3cc(OC)ccc3OC)ncn2CC1(C)C(=O)NCc1ccc(F)cc1 (stereo not drawn)	i
C[C@H](Oc1cc(-c2cnn(C3CCNCC3)c2)cnc1N)c1c(Cl)ccc(F)c1Cl	+
COc1cccc(CN2C(=O)c3cc4oc(C)cc4n3CC2(C)C(=O)NC2CCCCC2)c1 (stereo not drawn)	i
c1ccc2c(Oc3nc(Nc4ccc(N5CCOCC5)cc4)c4ncn(C5CCCCC5)c4n3)cccc2c1	+
O=C(CCl)N1CCC2(CC1)CC(c1cccc(C(F)(F)F)c1)=NO2	i
Cc1cc2nc3n(c(=O)c2n1CC(=O)NC1CCc2ccccc21)CCCCC3 (stereo not drawn)	i
CCCC1c2ccc(C)n2CCN1C(=O)NCC1CCC(C(=O)OCC)CC1 (stereo not drawn)	i
CN(C)C(=O)COC(=O)c1cc(-c2ccc(C3CCNCC3)cc2)c2ccc(-c3ccc(C(F)(F)F)cc3)cc2c1	i
CC[N+]1(C/C2=C/CCCCCC2)CCC(NC(=O)C2c3cc(Cl)ccc3Oc3ccc(Cl)cc32)CC1 (stereo not drawn)	+
CCOCCCN1C(=O)c2cc3occc3n2CC1(C)C(=O)NC1CCCCCCC1 (stereo not drawn)	i
Cc1cc(Nc2ccc(NC(=O)c3ccc(Nc4ccnc5ccccc45)cc3)cc2)nc(N)n1	+
CC(C)NC(=O)CSc1nnc2n(Cc3ccccc3)c(=O)c3ccccc3n12	i
Nc1nc(NCC2CCC(CNS(=O)(=O)c3cccc4ccccc34)CC2)nc2ccccc12 (stereo not drawn)	+
CCCCN(CC)CCCN1C(=O)c2cc3occc3n2CC1(C)C(=O)NC1CCCCCC1 (stereo not drawn)	i
C=Cc1ccc(Cn2nc3n(CC(C)C)c(=O)c4ccccc4n3c2=O)cc1	i
O=C(NC1CCCCC1)c1ccc2c(=O)nc3c(-c4cccc(F)c4)n[nH]n3c2c1	i
Cc1ccc(NC2=CC(=O)c3sc(C)nc3C2=O)cc1	+
Cc1ccc(CNC(=O)Cn2nc3n(C(C)C)c(=O)c4ccc(C(=O)NC(C)C)cc4n3c2=O)cc1	i
COC(=O)C(Cc1c[nH]c2ccccc12)NC(=O)c1ccc(Br)cc1 (stereo not drawn)	i
COC(=O)C1=CO[C@@H](O[C@@H]2O[C@H](CO)[C@@H](O)[C@H](O)[C@H]2O)[C@H]2[C@@H]1C=C[C@@]21C=C([C@H](C)O)C(=O)O1	i
CCCn1c(=O)c2ccc(C(=O)NC(C)CC)cc2n2c(=O)n(Cc3cccc(OC)c3)nc12 (stereo not drawn)	i
C[n+]1cc2c3c(ccc2c2ccc4cc5c(cc4c21)OCO5)OCO3	+
O=C(O)Cc1c(-c2ccccc2)c2cc(Cl)ccc2[nH]c1=O	i
SMILES	Methyltransferases
Cc1ccc(NC(=O)N2CCN(c3nc(N)nc4sc(-c5cccnc5)nc34)CC2)cc1	i
COC(=O)/C=C/c1ccc(O[C@@H]2O[C@H](CO)[C@@H](O)[C@H](O)[C@H]2O)cc1	i
Cc1ccc(Cc2nc(CCNS(=O)(=O)c3cc(C)c(C)cc3C)n[nH]2)cc1	i
CSc1cccc(NS(=O)(=O)c2ccc3[nH]c4c(c3c2)CCCC4)c1	i
COC(=O)C1=COC(O[C@@H]2O[C@H](COC(=O)/C=C/c3ccc(O)cc3)[C@@H](O)[C@H](O)[C@H]2O)C2C(CO)=CCC12 (stereo partly drawn)	i
CCCc1nnc([C@H]2CCN(C(=O)c3ccccc3)C2)o1	i
CCOc1ccc(CN2C(=O)c3cc(C4CC4)nn3CC2(C)C(=O)NC2CCCCCC2)cc1 (stereo not drawn)	i
CCOc1ccccc1CN1C(=O)c2ccc(-c3ccco3)n2CC1(C)C(=O)NC1CCC(C)CC1 (stereo not drawn)	i
COC1CC(=O)C23C(=O)NC(Cc4c[nH]c5ccccc45)C2C(C)C2(C)OC2C3/C=C/CC(C)CC1O (stereo not drawn)	i
CCn1cnnc1CC1CCN(C(=O)c2nccc3ccccc23)C1 (stereo not drawn)	i

Screening results deposited in PubChem BioAssay by National Center for Advancing Translational Sciences (NCATS).
